# Screens as filed in PubChem.
# Most compounds without a hit are left out; they make up all but 4.5% or so of the library.
# Rpn11 block – inhibitors of human proteasome Rpn11 | inhibition, % at 20 µM | 0.59% of 360,000 active | O00487 | human 26S proteasome, Ub4-pepOG fluorescence polarization; 20S core pre-blocked with epoxomicin;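 active = inhibition at 20 µM, scaled to each plate's controls, above about 33%, limit read from the data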
# Target sequence (O00487 whole entry, looked up): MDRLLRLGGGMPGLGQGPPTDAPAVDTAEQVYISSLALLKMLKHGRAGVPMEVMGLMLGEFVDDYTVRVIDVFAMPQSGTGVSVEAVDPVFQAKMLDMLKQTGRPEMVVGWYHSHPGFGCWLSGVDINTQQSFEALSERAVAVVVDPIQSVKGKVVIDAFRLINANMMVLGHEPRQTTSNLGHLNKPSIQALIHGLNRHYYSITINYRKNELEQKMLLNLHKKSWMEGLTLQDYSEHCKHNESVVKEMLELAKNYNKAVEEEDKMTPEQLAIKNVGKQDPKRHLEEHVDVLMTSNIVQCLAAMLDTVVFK
# NR3A LBD binder – NR3A (human) ligand-binding domain modulation. NR3A LBD differential scanning fluorimetry, Tm shift; 0% = protein alone, 100% = glycine-bound protein. Tm shift relative to glycine control, % at 25 µM. 2.5% of 340,000 active. AID 1259313;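 active = melting temperature shift of at least 10% of the positive control shift, at one fixed dose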
# dFosB activator – mouse delta FosB homodimer activation; P13346; purified delta FosB, TAMRA-CDK5 oligo fluorescence polarization; percent of positive-control signal above neutral wells; activation, % at 25 µM; 0.99% of 340,000 active;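 active = mean activation above about 17%, with every replicate also reaching it, limit read from the data, passing the limit was not always enough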
# Target sequence (P13346 whole entry, looked up): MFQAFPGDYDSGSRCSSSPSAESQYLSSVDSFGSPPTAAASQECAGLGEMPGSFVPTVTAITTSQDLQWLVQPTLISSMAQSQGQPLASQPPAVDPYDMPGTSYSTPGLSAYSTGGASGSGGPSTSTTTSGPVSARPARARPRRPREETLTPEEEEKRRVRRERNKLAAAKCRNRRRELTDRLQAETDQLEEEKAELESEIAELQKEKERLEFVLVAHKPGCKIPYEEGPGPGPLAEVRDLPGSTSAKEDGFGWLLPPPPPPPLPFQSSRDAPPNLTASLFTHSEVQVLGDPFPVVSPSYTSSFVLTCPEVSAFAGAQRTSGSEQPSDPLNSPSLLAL
# TPT1 inh – inhibitors of Candida albicans tRNA 2'-phosphotransferase TPT1 | recombinant caTPT1, FP RNA substrate dephosphorylation | inhibition, % at 5 µM | 0.81% of 300,000 active;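 active = inhibition above the mean of all tested compounds plus 3 SD, set per screening campaign, cut at about 24% in these data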
# ZTA DNA inh – blocks Epstein-Barr virus ZTA, an EBNA-1 counter-screen. P03206. ZTA-DNA binding, fluorescence polarization. inhibition, % at 11 µM. 0.15% of 320,000 active. AID 2234; in the data active = inhibition above about 33%
# EBNA-1 inh – blocks EBNA-1 binding to DNA | EBNA-1 DNA binding, fluorescence polarization | inhibition, % at 14.8 µM | 0.34% of 300,000 active | AID 1950; in the data active = inhibition above about 28%
# caTPT1 confirm – TPT1 (C. albicans) inhibition, confirmation; shares compounds with TPT1 inh; recombinant caTPT1, fluorescence polarization, RNase T1 coupled; inhibition, % at 5 µM; 74% of 2,400 active; AID 2149;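 active = inhibition above the primary screen limit, the mean inhibition of all tested compounds plus 3 SD, cut at about 25% in these data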
# RNase T1 counter – blocks Aspergillus oryzae RNase T1, a TPT1 counter-screen. RNase T1 cleavage, fluorescence polarization, 1536-well. 83% of 2,400 active. shares compounds with TPT1 inh. inhibition, % at 5 µM;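 active = inhibition above the solvent-only control well mean plus 3 SD, limit set per screening run, cut at about 23% in these data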;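 also: inhibitors block cleavage so intact labeled substrate keeps polarization high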
# A number is an active result; 0 = inactive; ? = inconclusive; - = no result shown; + = active, no number; ! = a repeat was not active.
SMILES,Rpn11 block,NR3A LBD binder,dFosB activator,TPT1 inh,ZTA DNA inh,EBNA-1 inh,caTPT1 confirm,RNase T1 counter
Cc1ccc(/C=C2\Oc3cc(OCC(=O)NN)ccc3C2=O)o1,0,0,0,-,-,-,-,-
COc1ccc(-n2c(NC(=O)c3ccco3)c(C#N)c3nc4ccccc4nc32)cc1,0,0,0,36,0,0,45,55
COc1ccc(C(C(=O)Nc2ccc(C(C)C)cc2)N(C)C(=O)c2ccc(=O)[nH]c2)cc1 (stereo not given),0,0,0,0,0,0,-,-
Cc1cccc(OCC(=O)NNC(=O)CSc2ncc(C#N)c(N)n2)c1,0,0,0,0,0,0,-,-
OC(c1ccccc1)(c1ccccc1)c1ccn[nH]1,0,0,0,0,0,0,-,-
COc1c(N)c2c(c([N+](=O)[O-])c1OC)C(=O)OC2,0,0,0,-,-,-,-,-
COc1ccc2ccccc2c1/C=N/NC(=O)c1cccc(Br)c1,0,0,0,0,0,0,-,-
Cc1cc(/C=C2\SC(=S)NC2=O)c(C)n1C1CC1,-,0,0,74,0,0,107,117
COc1ccccc1Cc1c(-c2cccc(Br)c2)nc2ccc(Br)cn12,0,-,-,-,-,-,-,-
Cn1c(O)c(/C=C2\C=Nc3ccccc32)sc1=Nc1ccc(C(=O)O)cc1,0,0,0,0,0,0,-,-
CCOc1cc(/C=C(/C#N)C(=O)Nc2ccc(O)cc2)cc(Br)c1O,-,13.2,0,+,0,0,171.4,163.7
O=C(Cn1cnc2ccccc21)N/N=C/c1cccc([N+](=O)[O-])c1,0,0,0,36,0,0,0,0
Cc1cc(C)cc(C(=O)NC(CC(N)=O)c2ccc(NC3CCCCCCCCCCC3)c([N+](=O)[O-])c2)c1 (stereo not given),0,0,0,48,0,0,0,0
Cc1ccc(COC(=O)CCN=C2NS(=O)(=O)c3ccccc32)cc1,0,0,0,0,0,0,-,-
COc1ccc(-n2c(O)c(/C=N/NS(=O)(=O)c3ccc(C)c([N+](=O)[O-])c3)c3ccccc3c2=O)cc1OC,-,0,0,100.0,0,0,113.8,112.5
Cc1ccccc1-n1nc2c(c1NC(=O)c1cc3ccccc3o1)CS(=O)(=O)C2,0,0,0,0,0,0,-,-
Cc1onc(-c2ccccc2)c1C(=O)Nc1sc2c(c1C#N)CCC2,0,0,0,0,0,0,-,-
CCN(CC)Cc1c(O)ccc2c1O/C(=C\C=C\c1ccccc1)C2=O,-,0,0,0,0,0,-,-
CC1(C)C2CCC(CN=C(N)CSS(=O)(=O)O)C1C2 (stereo not given),0,-,-,-,-,-,-,-
C#CCOCCOCCOCCNc1nc(N2CCN(C(=O)Cn3cc(CCCCN)nn3)CC2)nc(N2CCN(C(=O)Cn3cc(CCCCN)nn3)CC2)n1,0,0,0,0,0,0,-,-
Cc1nn(-c2ncc(C(F)(F)F)cc2Cl)c(=O)n1-c1c(F)cccc1F,0,0,0,32,0,0,0,0
COC(=O)c1ccc(C(=O)Nc2ccc(N)cc2N)cc1,-,0,0,107.8,0,0,0,0
COc1ccc(C2NN=C(c3c[nH]c4ccccc34)C2O)cc1 (stereo not given),94,0,0,73,0,0,65,78
COc1ccc2c(n1)Sc1nc3ccccc3nc1N2,-,34,0,41,0,0,56,64
COc1ccc(CN2C(=O)Cc3c2nc(N)c2c(N)nc(N4CCCCC4)c(C#N)c32)cc1,-,-,-,31,0,0,58,68
SMILES,Rpn11 block,NR3A LBD binder,dFosB activator,TPT1 inh,ZTA DNA inh,EBNA-1 inh,caTPT1 confirm,RNase T1 counter
COc1cc(C)c(NC(=O)c2cc(C3CC3)nc3c2cnn3C(C)C)cc1OC,0,0,0,-,0,-,-,-
COC1=CC(=Cc2c(N)n3nc(CC(=O)N4CCOCC4)sc3nc2=O)C=C(OC)C1=O,-,0,0,50,0,0,132,131
O=C(C[n+]1cccc2ccccc21)c1ccc([N+](=O)[O-])cc1,0,0,0,32,0,0,0,0
O=C(C[n+]1cc(Br)cc2ccccc21)c1ccccc1,-,0,0,40,0,0,48,64
O=C1CN(C(=O)COC(=O)CNS(=O)(=O)/C=C/c2ccccc2)c2ccccc2N1,0,0,0,0,0,0,-,-
COC(=O)[C@H](Cc1ccccc1)NC(=O)NCCc1ccc(F)cc1,0,0,-,0,0,0,-,-
Cc1cc(=O)[nH]c(SCC(=O)Nc2ccc3c(c2)CCC3)c1C#N,0,0,0,-,0,-,-,-
Cn1c(=O)[nH]c(=O)c2c1nc(N1CCOCC1)n2CC(=O)c1ccccc1,0,0,0,0,0,0,-,-
CN(C)c1ccc(/C=C2\N=C(c3ccc(Cl)c([N+](=O)[O-])c3)NC2=O)cc1,0,0,0,52.9,0,0,85.6,93.7
Cc1noc(C)c1COc1ccc(C(=O)N2CCN(c3ccccn3)CC2)cc1,0,0,0,0,0,0,-,-
O=C(N/N=C/c1cccs1)c1[nH]ncc1Br,0,0,0,-,-,-,-,-
CC(C)C(=O)Nc1nnc(SCC(=O)Nc2ccc3c(c2)OCCO3)s1,0,0,0,0,0,0,-,-
C=Cc1ccc(N=Cc2c(O)ccc3ccccc23)cc1,-,0,0,40,0,0,129,133
Oc1ccc(/C=C/c2ccc3cccc(O)c3n2)cc1Br,-,30,0,48,0,0,63,70
O=C(COC(=O)c1cn(-c2ccccc2)nc1-c1ccc(F)cc1)Nc1ncc(Cl)cc1Cl,0,0,?,0,0,0,-,-
COc1cc(/C=C2/SC(=S)NC2=O)ccc1OS(=O)(=O)c1ccc(C)cc1,0,0,0,0,0,0,-,-
CCC(C)N1CCNCC1 (stereo not given),0,0,0,33.2,0,0,0,0
Cc1onc(-c2ccccc2)c1C(=O)Nc1sccc1C#N,-,0,0,83.3,0,0,90.8,98.9
O=C(O)/C=C/c1cn(-c2ccccc2)nc1-c1ccc(-c2ccc([N+](=O)[O-])cc2)o1,-,0,0,69,0,0,84,91
CC1=NN(c2ccccc2)C(=O)/C1=C\C=C1\N(C)c2ccccc2C1(C)C,-,0,0,61.2,0,0,51.1,63.7
O=c1oc2ccccc2cc1-c1nc2ccccc2o1,0,0,0,0,0,0,-,-
N=C(N)SCc1nc2ccccc2c(=O)n1-c1ccccc1,0,0,0,26!,0,0,28,37
O=C(O)Cc1sc(NCCc2ccccc2)nc1-c1ccc(F)cc1,0,0,0,26.9,0,0,0,0
CN1/C(=C\C=C2/SC(=S)NC2=O)C(C)(C)c2ccccc21,-,0,69.6,105.6,0,0,111.0,105.7
CCOC(=O)N1CCC(NCc2c(C(=O)N(C)Cc3ccccc3)nc3ccccn23)CC1,0,0,0,0,0,0,-,-
